Assay results taken from PubChem BioAssay (NCATS).
Results filed as inconclusive are left out. A call without a number means that no potency is given here. Active and inactive are the calls of the source. Calls come from the whole dose curve; as a rule, active = well fitted inhibition curve with a large enough effect; inconclusive = small, poorly fitted or top-dose-only effect; inactive = flat fitted curve, though single readings scatter.

What follows are molecules tested on CP291 (assay: qHTS profiling for inhibitors of Plasmodium falciparum proliferation (AID 504749; note: nearly all actives have a fitted effect of over 60% in size)). Details: P. falciparum in erythrocytes, SYBR Green DNA, 72 h; series mostly up to 28.7 µM.
How it was run: (§1)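 Three-day growth assay of blood-stage parasites in erythrocytes (0.3% parasitemia, 2.5% hematocrit) at 37 C, 5% CO2, quantified by SYBR Green DNA staining after overnight detergent lysis.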
Potency is the fitted concentration of half-maximal effect.

| SMILES | Potency |
| --- | --- |
| C[C@H](N)Cc1ccccc1 | inactive |
| C[C@]12C=CC(=O)C=C1CC[C@@H]1C2CC[C@]2(C)OC(=O)CCC12 (some centres not stated) | inactive |
| OCC(O)[C@H]1O[C@@H]2O[C@H](C(Cl)(Cl)Cl)O[C@@H]2[C@H]1O (some centres not stated) | inactive |
| CC1(C)[C@@H](C=C(Cl)Cl)[C@@H]1C(=O)OCc1c(F)c(F)cc(F)c1F | inactive |
| CC1(C)S[C@@H]2[C@H](N)C(=O)N2C1C(=O)O (some centres not stated) | inactive |
| C=C1Nc2ccccc2C(=O)N1c1ccccc1C | inactive |
| CC1OC(O[C@H]2C[C@@H](O)[C@]3(CO)[C@@H]4C(CC[C@]3(O)C2)[C@@]2(O)CC[C@H](C3=CC(=O)OC3)[C@@]2(C)C[C@H]4O)C(O)C(O)C1O (some centres not stated) | inactive |
| O=[N+]([O-])OC1CO[C@H]2C(O[N+](=O)[O-])COC12 (some centres not stated) | inactive |
| CCOC(=O)/C=C(C)/C=C/CC(C)CCCC(C)C (configuration not stated) | inactive |
| [S]=[Sb][S][Sb]=[S] | inactive |
| CN1C2CCC1C(C(=O)O)C(OC(=O)c1ccccc1)C2 (configuration not stated) | inactive |
| C[C@@H]1CC[C@H]2[C@@H](C)C(=O)O[C@@H]3OC4(C)CC[C@@H]1C32OO4 (some centres not stated) | 10.7 nM (active) |
| Cc1ccc2c(c1)[C@@H]1CN(C)CC[C@H]1N2 | inactive |
| Nc1nc(O)c(-c2ccccc2)o1 | inactive |
| C=CC[N+]1(C)CCC23c4c5ccc(O)c4O[C@H]2C(=O)CC[C@@]3(O)C1C5 (some centres not stated) | inactive |
| OC[C@@H](O)[C@H]1O[C@@H]2OC(C(Cl)(Cl)Cl)O[C@H]2[C@H]1O (some centres not stated) | inactive |
| CCCCCCC(=O)O[C@H]1CC[C@H]2[C@@H]3CCC4CC(=O)C=C(C)[C@]4(C)[C@H]3CC[C@]12C (some centres not stated) | inactive |
| Cc1cc(C)cc(C(=O)OC2CC3CCC(C2)N3C)c1 (configuration not stated) | inactive |
| CCCN1CCCC2Cc3nc(N)ncc3CC21 (configuration not stated) | inactive |
| COc1ccc2c3c1O[C@H]1[C@@H](O)C=C[C@H]4C(C2)NCCC341 (some centres not stated) | inactive |
| CCCCCC(O)C1C(=O)OC(C)C(O)\C=C/C=C\C=C/C=C\C=C(\C)C(O)C(O)C(O)CC(O)CC(O)CC(O)CC(O)CC1O (configuration not stated) | inactive |
| CCCCCc1cc(O)c2c(c1)OC(C)(C)C1CC=C(C)CC21 (configuration not stated) | 6750 nM (active) |

These molecules were tested on CP297 in the same assay as above. Details: P. falciparum in erythrocytes, SYBR Green DNA, 72 h; series mostly up to 28.7 µM.
How it was run: as §1

| SMILES | Potency |
| --- | --- |
| C[C@H](N)Cc1ccccc1 | inactive |
| C[C@]12C=CC(=O)C=C1CC[C@@H]1C2CC[C@]2(C)OC(=O)CCC12 (some centres not stated) | inactive |
| OCC(O)[C@H]1O[C@@H]2O[C@H](C(Cl)(Cl)Cl)O[C@@H]2[C@H]1O (some centres not stated) | inactive |
| CC1(C)S[C@@H]2[C@H](N)C(=O)N2C1C(=O)O (some centres not stated) | inactive |
| C=C1Nc2ccccc2C(=O)N1c1ccccc1C | inactive |
| CC1OC(O[C@H]2C[C@@H](O)[C@]3(CO)[C@@H]4C(CC[C@]3(O)C2)[C@@]2(O)CC[C@H](C3=CC(=O)OC3)[C@@]2(C)C[C@H]4O)C(O)C(O)C1O (some centres not stated) | inactive |
| O=[N+]([O-])OC1CO[C@H]2C(O[N+](=O)[O-])COC12 (some centres not stated) | inactive |
| CCOC(=O)/C=C(C)/C=C/CC(C)CCCC(C)C (configuration not stated) | inactive |
| [S]=[Sb][S][Sb]=[S] | inactive |
| CN1C2CCC1C(C(=O)O)C(OC(=O)c1ccccc1)C2 (configuration not stated) | inactive |
| C[C@@H]1CC[C@H]2[C@@H](C)C(=O)O[C@@H]3OC4(C)CC[C@@H]1C32OO4 (some centres not stated) | 15.1 nM (active) |
| Cc1ccc2c(c1)[C@@H]1CN(C)CC[C@H]1N2 | inactive |
| Nc1nc(O)c(-c2ccccc2)o1 | inactive |
| C=CC[N+]1(C)CCC23c4c5ccc(O)c4O[C@H]2C(=O)CC[C@@]3(O)C1C5 (some centres not stated) | inactive |
| OC[C@@H](O)[C@H]1O[C@@H]2OC(C(Cl)(Cl)Cl)O[C@H]2[C@H]1O (some centres not stated) | inactive |
| CCCCCCC(=O)O[C@H]1CC[C@H]2[C@@H]3CCC4CC(=O)C=C(C)[C@]4(C)[C@H]3CC[C@]12C (some centres not stated) | inactive |
| Cc1cc(C)cc(C(=O)OC2CC3CCC(C2)N3C)c1 (configuration not stated) | inactive |
| CCCN1CCCC2Cc3nc(N)ncc3CC21 (configuration not stated) | inactive |
| COc1ccc2c3c1O[C@H]1[C@@H](O)C=C[C@H]4C(C2)NCCC341 (some centres not stated) | inactive |
| CCCCCC(O)C1C(=O)OC(C)C(O)\C=C/C=C\C=C/C=C\C=C(\C)C(O)C(O)C(O)CC(O)CC(O)CC(O)CC(O)CC1O (configuration not stated) | inactive |
